This passage reports Potency, outcome and max response results from PubChem BioAssay (Tox21).

The nature of test [1]: qHTS assay to identify small molecule agonists of the hypoxia (HIF-1) signaling pathway - cell viability counter screen (AID 1224844; calls by dose curve; also: nearly all actives have a fitted effect of over 50% in size). The procedure, abridged:
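In this counter screen, HRE-bla ME-180 cell viability after 17 hrs of compound exposure at 37C was read by CellTiter-Glo luminescence, multiplexed with the beta-lactamase reporter measurement.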

The nature of test [2]: qHTS assay to identify small molecule agonists of H2AX (AID 1224845; active = well fitted activation curve with a large enough effect in the signal ratio in the repeat runs, not every such curve was filed as active; the % refers to the signal ratio; also: potency is read from the fitted curve at half-maximal effect). The procedure, abridged:
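Wild-type CHO-K1 cells plated overnight, then exposed 3 hr at 37C to compounds at 15 concentrations (0.76% DMSO). Lysed, then HTRF anti-pH2AX(S139)-cryptate/anti-H2AX-d2 detection after 24 hr at room temperature; emissions 665 and 620 nm.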
On the technique in general: Quantitative high-throughput screening tests each substance at several concentrations.

A short description of test [3]: qHTS assay to identify small molecule agonists of H2AX - cell viability counter screen (AID 1224847; calls by dose curve; also: nearly all actives have a fitted effect of over 30% in size; also: potency is read from the fitted curve at half-maximal effect). Summed up: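 Quantitative HTS viability measurement: CHO-K1 wild-type cells in serum (10% FBS) medium, short 3 hr drug exposure at 37C with 0.76% DMSO, CellTiter-Glo luminescent detection.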
The nature of test [4]: qHTS RealTime-Glo MT Cell Viability Assay in HepG2 cells - 24 hour (AID 1224867). Also: nearly all actives have a fitted effect of over 50% in size. Summed up: (§1)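 HepG2 cells (600/well) were dispensed with RealTime-Glo reagents, incubated 5 h at 37 °C, then treated with compounds in DMSO for up to 40 h. Nonlytic NanoLuc luminescence reflecting viable cells was read at each stated time point.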
The nature of test [5]: qHTS RealTime-Glo MT Cell Viability Assay in HEK293 cells - 32 hour (AID 1224868). Also: nearly all actives have a fitted effect of over 50% in size. Also: potency is read from the fitted curve at half-maximal effect. The procedure, abridged: (§2)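 HEK293 cells seeded with NanoLuc/prosubstrate reagent, rested 5 h at 37 C, then dosed and kept at 37 C up to 40 h. Nonlytic real-time luminescence from viable cells read at 0, 8, 16, 24, 32 and 40 h.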
Test [6] can be described thus: A CellTox Green Cytotoxicity Assay to monitor cytotoxicity in HEK293 cells - 0 hour (AID 1224869). Also: nearly all actives have a fitted effect of over 50% in size. The procedure, abridged: (§3)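 Real-time, in one plate: 600 HEK293 cells/well with dead-cell DNA dye, pinned compound after 5 h, 37 C incubation over 40 h; viable cells give no appreciable fluorescence.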
Test [7] can be described thus: qHTS RealTime-Glo MT Cell Viability Assay in HepG2 cells - 40 hour (AID 1224870). Also: nearly all actives have a fitted effect of over 50% in size. Summed up:
(§4)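 HepG2 cells mixed with RealTime-Glo MT reagents (NanoLuc plus cell-permeant prosubstrate) were seeded at 600 cells/well, incubated 5 h at 37 C/5% CO2, then pinned with compounds in DMSO; nonlytic luminescence tracked viability during 40 h treatment.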

Test [8] is described as follows: A CellTox Green Cytotoxicity Assay to monitor cytotoxicity in HEK293 cells - 40 hour (AID 1224871). Also: nearly all actives have a fitted effect of over 45% in size. Summed up:
as §3

Test [9] in a line: qHTS RealTime-Glo MT Cell Viability Assay in HEK293 cells - 16 hour (AID 1224872). The procedure, abridged:
as §2

A short description of test [10]: qHTS RealTime-Glo MT Cell Viability Assay in HepG2 cells - 8 hour (AID 1224873). Also: nearly all actives have a fitted effect of over 55% in size. The procedure, abridged: as §4
Test [11] in a line: qHTS RealTime-Glo MT Cell Viability Assay in HEK293 cells - 40 hour (AID 1224874). Also: nearly all actives have a fitted effect of over 50% in size. Also: potency is read from the fitted curve at half-maximal effect. To be noted: RealTime-Glo luminescence; max response: stronger effect = lower value. The procedure, abridged:
(§5)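 Kinetic, non-lysing viability readout. Seed HEK293 (600/well) with reagent, incubate 5 h at 37 C/5% CO2, pin 23 nL compound in DMSO, incubate at 37 C, read luminescence at 0, 8, 16, 24, 32, 40 h.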

Test [12] is described as follows: A CellTox Green Cytotoxicity Assay to monitor cytotoxicity in HEK293 cells - 24 hour (AID 1224875). Also: series mostly up to about 77 µM; nearly all actives have a fitted effect of over 45% in size. Summed up:
as §3

Test [13] is described as follows: A CellTox Green Cytotoxicity Assay to monitor cytotoxicity in HepG2 cells - 16 hour (AID 1224876). Also: nearly all actives have a fitted effect of over 45% in size. The procedure, abridged:
(§6)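 Cytotoxicity was tracked as dead-cell DNA fluorescence in HepG2 cells treated with test compounds at 37 C; each time-point value comes from one kinetic series spanning 0, 8, 16, 24, 32 and 40 h.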

Test [14] can be described thus: A CellTox Green Cytotoxicity Assay to monitor cytotoxicity in HepG2 cells - 24 hour (AID 1224878). Also: nearly all actives have a fitted effect of over 45% in size. Summed up: as §6
Test [15] can be described thus: A CellTox Green Cytotoxicity Assay to monitor cytotoxicity in HepG2 cells - 40 hour (AID 1224879). Also: nearly all actives have a fitted effect of over 40% in size. Summed up:
as §6

Test [16] is described as follows: qHTS RealTime-Glo MT Cell Viability Assay in HEK293 cells - 0 hour (AID 1224880). The procedure, abridged:
as §5

The nature of test [17]: qHTS assay to identify small molecule agonists of the hypoxia (HIF-1) signaling pathway (AID 1224846; active = well fitted activation curve with a large enough effect in the signal ratio in the repeat runs, not every such curve was filed as active; the % refers to the signal ratio). The procedure, abridged: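 ME-180 HRE-bla reporter cells; compounds in DMSO, 17 h at 37C; read-out beta-lactamase via CCF4-AM FRET.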
Test [18] is described as follows: qHTS RealTime-Glo MT Cell Viability Assay in HepG2 cells - 32 hour (AID 1224877). Also: nearly all actives have a fitted effect of over 55% in size. Summed up: as §1

SMILES strings stand for the structures. “And” between values parts separate entries of the source, which are not always exact repeats. Identical values can stand only once. Results filed as inconclusive are left out. More than one record can exist for a structure, and the calls need not agree. The source made the active and inactive calls. Unless noted, calls follow the shape of the dose curve; as a rule, active = well fitted curve in the direction sought with a large enough effect in the repeat runs; inconclusive = weak or mixed curves; inactive = no such curve, though single readings can be large; an effect the other way counts as inactive or inconclusive.
% is scaled to controls: 0 for no effect and ±100 for the full control effect.

For the compound `CCc1nc(N)nc(N)c1-c1ccc(Cl)cc1`, the Potency result in test [1], in test [4], in test [6], in [7], in test [8] and in test [9] was “inactive” throughout. Besides, the Potency entry in test [10], in test [12], in [13], in test [14], in test [15] and in test [16] was “inactive” throughout. Moreover, the Potency in test [2] was 22.9 µM (active); in test [3], “inactive and 8.98 µM (active) and 12.4 µM (active)”; in test [5], 3.52 µM (active) and 12.3 µM (active); in test [11], 3.52 µM (active) and 12.3 µM (active) and 5.35 µM (active).
Turning to `COc1ccc(CN(CCN(C)C)c2ccccn2)cc1`, the Potency result in test [2], in [3], in test [6], in [12], in test [13] and in test [14] was “inactive” each time. The Potency entry in [15] is “inactive”.
Consider `Nc1ccc([N+](=O)[O-])cc1O`, for which the Potency result in [1], in test [3], in test [4], in test [5], in test [6] and in [7] was “inactive” in each case. The Potency result in test [8], in [9], in test [10], in [12], in test [13] and in test [18] was “inactive” in each case. The Potency result in test [14], in test [15] and in [16] was “inactive” throughout. In [17], the compound was classed as inactive.
In the case of `CC(=O)CC(c1ccccc1)c1c(O)c2ccccc2oc1=O` (stereo unspecified), the Potency entry in [1], in test [2], in test [3], in [4], in [5] and in [6] was “inactive” each time. Also, the Potency entry in [7], in test [9], in [10], in [12], in test [13] and in [18] was “inactive” throughout. Also, the Potency result in [14], in test [15] and in test [16] was “inactive” each time. Further, the outcome in test [17] was inactive. Moreover, in test [11], the max response is 5.95% (inactive) [middle of 4 runs].
